Assay results taken from PubChem BioAssay AID1159580 (chemical genetic matrix, 2015).
Where “and” joins values, the source holds several entries; their conditions need not be identical. Identical values can stand only once. The campaign covered roughly 5,500 compounds. About 2,000 (36%) were called active. Not shown: some 18% with an inconclusive outcome. Rule as the data show it: active = normalized growth mostly below about 0.91 (no sharp cut-off); inconclusive = no clear call, values can overlap the other calls; inactive = mostly above about 0.92. Some of the results follow.

Experiment: chemical genetic growth profiling, strain panel (AID 1159580);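 also: tested at 20 µM; growth read once vehicle control cultures reached saturation at 30 °C; 1 = growth at the plate median or of vehicle wells; lower values mean less growth of the strain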
Conditions: S. cerevisiae deletion strains, growth OD

Measured: normalized growth

CO/N=C(\C(=O)NC1C(=O)N2C(C(=O)O)=C(COC(N)=O)CSC12)c1ccco1 (stereo unspecified)
active: locus YBR021W, strain FUR4, stronger effect = lower value 0.0938 | locus YBR229C, strain ROT2, stronger effect = lower value 0.0259 | locus YCL029C, strain bik1, stronger effect = lower value 0.0647 | locus YDL035C, strain GPR1, stronger effect = lower value 0.0509 | locus YDL074C, strain BRE1, stronger effect = lower value 0.0872 | locus YDL101C, strain DUN1, stronger effect = lower value 0.0518 | locus YDL185W, strain tfp1, stronger effect = lower value 0.0709 | locus YDL192W, strain arf1, stronger effect = lower value 0.0602 | locus YDR101C, strain arx1, stronger effect = lower value 0.0636 | locus YDR162C, strain NBP2, stronger effect = lower value 0.0497 | locus YDR318W, strain mcm21, stronger effect = lower value 0.062 | locus YDR388W, stronger effect = lower value 0.0594 | locus YDR502C, strain sam2, stronger effect = lower value 0.057 | locus YEL061C, strain CIN8, stronger effect = lower value 0.0491 | locus YER110C, stronger effect = lower value 0.0738 | locus YER155C, strain BEM2, stronger effect = lower value 0.0713 | locus YER167W, strain BCK2, stronger effect = lower value 0.0538 | locus YGL078C, strain dbp3, stronger effect = lower value 0.387 | locus YGL086W, strain mad1, stronger effect = lower value 0.0523 | locus YGL248W, strain PDE1, stronger effect = lower value 0.0434 | locus YGR135W, strain pre9, stronger effect = lower value 0.0617 | locus YGR252W, strain gcn5, stronger effect = lower value 0.126 | locus YHR079C, strain IRE1 (second series), stronger effect = lower value 0.0616 | locus YHR094C, strain hxt1, stronger effect = lower value 0.0582 | locus YHR129C, strain ARP1, stronger effect = lower value 0.056 | locus YHR200W, strain rpn10, stronger effect = lower value 0.0599 | locus YIL066C, strain RNR3, stronger effect = lower value 0.0444 | locus YIL073C, strain SPO22, stronger effect = lower value 0.121 | locus YIL125W, strain kgd1, stronger effect = lower value 0.161 | locus YIR030C, strain dcg1, stronger effect = lower value 0.0751 | locus YJL134W, strain LCB3, stronger effect = lower value 0.0455 | locus YJL168C, strain set2, stronger effect = lower value 0.0569 | locus YJL187C, strain SWE1 (second series), stronger effect = lower value 0.0486 | locus YJR043C, strain POL32, stronger effect = lower value 0.0695
0.0608 (active) and 1.03 (inactive): locus YJL095W, strain BCK1, stronger effect = lower value
inactive: locus YAL021C, strain ccr4, stronger effect = lower value 0.988 | locus YAL026C, strain drs2, stronger effect = lower value 0.984 | locus YAL030W, strain snc1, stronger effect = lower value 0.977 | locus YBL061C, strain skt5, stronger effect = lower value 0.967 | locus YBR009C, strain hhf1, stronger effect = lower value 0.985 | locus YBR023C, strain chs3, stronger effect = lower value 0.964 | locus YBR171W, strain sec66, stronger effect = lower value 0.958 | locus YBR231C, strain swc5, stronger effect = lower value 0.971 | locus YBR279W, strain paf1, stronger effect = lower value 0.975 | locus YCL011C, strain gbp2, stronger effect = lower value 0.968 | locus YCL016C, strain dcc1, stronger effect = lower value 0.969 | locus YCL061C, strain MRC1, stronger effect = lower value 0.969 | locus YCL069W, strain vba3, stronger effect = lower value 0.977 | locus YCR088W, strain abp1, stronger effect = lower value 0.975 | locus YDL005C, strain med2, stronger effect = lower value 0.969 | locus YDL040C, strain nat1, stronger effect = lower value 0.981 | locus YDR001C, strain nth1, stronger effect = lower value 0.976 | locus YDR069C, strain doa4, stronger effect = lower value 0.988 | locus YDR137W, strain rgp1, stronger effect = lower value 0.945 | locus YDR159W, strain sac3, stronger effect = lower value 0.99 | locus YDR195W, strain ref2 1 | locus YDR297W, strain sur2, stronger effect = lower value 0.972 | locus YDR334W, strain swr1, stronger effect = lower value 0.966 | locus YDR335W, strain msn5, stronger effect = lower value 0.975 | locus YDR392W, strain spt3, stronger effect = lower value 0.894 | locus YEL003W, strain gim4, stronger effect = lower value 0.997 | locus YEL037C, strain rad23, stronger effect = lower value 0.967 | locus YEL061C, strain CIN8 (second series), stronger effect = lower value 0.976 | locus YER015W, strain faa2, stronger effect = lower value 0.968 | locus YER016W, strain bim1, stronger effect = lower value 0.992 | locus YER111C, strain swi4, stronger effect = lower value 0.976 | locus YER155C, strain BEM2 (second series), stronger effect = lower value 0.969 | locus YFR010W, strain ubp6, stronger effect = lower value 0.966 | locus YGL167C, strain pmr1, stronger effect = lower value 0.96 | locus YGL173C, strain kem1, stronger effect = lower value 0.969 | locus YGL227W, strain vid30, stronger effect = lower value 0.978 | locus YGL240W, strain doc1, stronger effect = lower value 0.989 | locus YGL253W, strain hxk2, stronger effect = lower value 0.99 | locus YHR013C, strain ard1, stronger effect = lower value 0.964 | locus YHR027C, strain rpn1, stronger effect = lower value 0.978 | locus YHR079C, strain IRE1, stronger effect = lower value 1.08 | locus YHR142W, strain chs7, stronger effect = lower value 0.926 | locus YJL092W, strain hpr5, stronger effect = lower value 0.98 | locus YJL095W, strain BCK1 (second series), stronger effect = lower value 0.98 | locus YJL115W, strain asf1, stronger effect = lower value 0.983 | locus YJL129C, strain trk1, stronger effect = lower value 0.971 | locus YJL154C, strain vps35, stronger effect = lower value 0.971 | locus YJL164C, strain tpk1, stronger effect = lower value 0.977 | locus YJL166W, strain qcr8, stronger effect = lower value 0.962 | locus YJL187C, strain SWE1, stronger effect = lower value 0.971
0.0514 (active) and 1.05 (inactive): locus YHR030C, strain SLT2, stronger effect = lower value
